PubChem BioAssay (NCATS)
Results filed as inconclusive are left out. Active and inactive are the calls of the source. The call rests on the fitted dose curve; in most records, active means well fitted cell-killing curve with a large enough effect; inconclusive means small, poorly fitted or top-dose-only effect, or effect the other way; inactive means flat fitted curve, though single readings scatter.

System: Tov112D
Experiment: Primary qHTS to identify gynecologic anti-cancer compounds using libraries of approved drugs and bioactive compounds (AID 1345084); further: nearly all actives have a fitted effect of over 55% in size
Details: Gynecologic cancer cell panel viability, ATPlite luminescence, 48 h; series mostly up to 57.5 µM; activity change, negative = cytotoxicity: at the top concentration
In short: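 Cells, 1,000 per well, were allowed to settle for 16 h at 37 C before compound addition. Five concentrations were tested for 48 h, and viability was read by ATPlite luminescence after 15 min at room temperature.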
On the % scale 0 is the no-effect control and ±100 the full control effect; potency means the concentration at half of the fitted maximal effect.

**Q.** With `CC(NCCCc1cccc(C(F)(F)F)c1)c1cccc2ccccc12` (centres undefined) as the molecule, how does the “activity change, negative = cytotoxicity” value read?
**A.** 13% [at 25.3 µM] (inactive)

**Q.** For `CCNC1(C(N)=O)CN(c2nc(C)nc3c(-c4ccc(Cl)cc4)c(-c4ccccc4Cl)nn23)C1`, which “activity change, negative = cytotoxicity” value is on record?
**A.** 0.298% (inactive)

**Q.** With `CCc1c(Cl)c(O)c(Cl)c(O)c1C(=O)O[C@H]1[C@H](O)[C@H](OC)[C@H](OC/C2=C\C=C\C[C@H](O)/C(C)=C\[C@H](CC)[C@@H](O[C@@H]3OC(C)(C)[C@@H](OC(=O)C(C)C)[C@H](O)[C@@H]3O)/C(C)=C/C(C)=C/C[C@@H]([C@@H](C)O)OC2=O)O[C@@H]1C` as the molecule, how does the “activity change, negative = cytotoxicity” value read?
**A.** 29.7% [at 25.3 µM] (inactive)

**Q.** With `CCCN(CCc1ccsc1)C1CCc2c(O)cccc2C1` (centres undefined) as the molecule, how does the “activity change, negative = cytotoxicity” value read?
**A.** -1.1% (inactive)

**Q.** `CC(=O)O[C@@H]1[C@@H](O)[C@H](O[C@@H]2[C@@H](O)[C@@H](O)[C@H](O[C@H]3[C@H](O[C@H]4[C@H](O[C@H]5CC[C@@]6(C)C(CC[C@]7(C)C6CC=C6[C@@H]8CC(C)(C)CC[C@]8(C(=O)O)CC[C@]67C)[C@]5(C)CO)O[C@H](CO)[C@@H](O)[C@@H]4O)OC[C@@H](O)[C@@H]3O)O[C@H]2C)OC[C@H]1O` (some centres undefined) was tested. Which activity change, negative = cytotoxicity did it give?
**A.** -6.37% [at 11.6 µM] (inactive)

**Q.** For `Fc1ccc2c(CCNCc3cccc(OCC(F)(F)C(F)F)c3)c[nH]c2c1`, which “activity change, negative = cytotoxicity” value is on record?
**A.** -0.34% (inactive)

**Q.** Which “activity change, negative = cytotoxicity” value does the source give for `Cc1cc2c(cc1N1C(=O)c3cccc4c(CCCO)ccc(c34)C1=O)n(C)c(=O)n2C` here?
**A.** -33.6% [at 25.3 µM] (inactive)

**Q.** Which “activity change, negative = cytotoxicity” value does the source give for `Cc1c(F)ccc(C(=O)Nc2cc([N+](=O)[O-])ccc2N2CCN(C)CC2)c1Cl` here?
**A.** -0.521% (inactive)

**Q.** With `Cc1ccnc(NC(=O)C(C)c2cccc(C(=O)c3ccccc3)c2)c1` (centres undefined) as the molecule, how does the “activity change, negative = cytotoxicity” value read?
**A.** 6.67% (inactive)

**Q.** With `CC1=CC2/C=C(\C)CCC(O)C/C=C/C(=O)OC23C(=O)NC(CC(C)C)C3C1C` (centres undefined) as the molecule, how does the “activity change, negative = cytotoxicity” value read?
**A.** -2.92% [at 25.3 µM] (inactive)

**Q.** With `CC[C@H]1CN(c2nc(N)c(C(N)=O)nc2Cl)CCN1C1CCN(Cc2ccc(Cl)cc2)CC1` as the molecule, how does the “activity change, negative = cytotoxicity” value read?
**A.** 0.956% (inactive)

**Q.** How did the “activity change, negative = cytotoxicity” value turn out when `COc1cccc(NCCC2(c3ccccc3)CC(C)(C)OC(C)(C)C2)c1` was run?
**A.** -0.371% (inactive)

**Q.** `CNc1cc2[nH]c(=O)n(-c3ccc(NC(=O)NS(=O)(=O)c4ccc(Cl)s4)cc3)c(=O)c2cc1F` was tested. Which “activity change, negative = cytotoxicity” value did it give?
**A.** -1.01% (inactive)

**Q.** With `Fc1ccc(CN2CCC(Nc3ccc(C(F)(F)F)nn3)CC2)cc1F` as the molecule, how does the “activity change, negative = cytotoxicity” value read?
**A.** -2.67% (inactive)

**Q.** For `COc1cc(OC)c(NC(=O)c2ccc(Cc3cc4c(cc3C)C(C)(C)CCC4(C)C)o2)c(OC)c1`, which “activity change, negative = cytotoxicity” value is on record?
**A.** 0.985% (inactive)

**Q.** For `C/C=C(/C=C(C)/C=C/C=C/C=C(\C)C(=O)C12OC1C(O)(CCO)NC2=O)C(=O)OC` (centres undefined), which “activity change, negative = cytotoxicity” value is on record?
**A.** -5.54% [at 25.3 µM] (inactive)

**Q.** With `C=C1C(=O)OC2C1CCC1(C)C(O)CCC(=C)C21` (centres undefined) as the molecule, how does the “activity change, negative = cytotoxicity” value read?
**A.** 4.21% (inactive)

**Q.** How did the “activity change, negative = cytotoxicity” value turn out when `Cc1cc(F)c(C(=O)Nc2cccc(-c3nncn3C(C)C)n2)cc1-n1cnc(C2CC2)c1` was run?
**A.** -15.1% [at 25.3 µM] (inactive)

**Q.** For `C/C=C(/C)C(=O)OC1C=C2C3C(C)C(C)C(OC(=O)C(C)C(C)O)CC3(C)CCC2(C)C2(C)CC(OC(C)=O)C3C(C)(C)C(O)C(=O)CC3(C)C12` (centres undefined), which “activity change, negative = cytotoxicity” value is on record?
**A.** 0.453% [at 25.3 µM] (inactive)

**Q.** With `Cc1nc(Nc2ccc(F)cc2)nc(N2CCc3ccccc3C2C)c1C` (centres undefined) as the molecule, how does the “activity change, negative = cytotoxicity” value read?
**A.** -11.6% (inactive)

**Q.** Which Potency does the source give for `C#CC(=O)N(c1ccc(OC)cc1OC)C(C(=O)NCC(=O)OCC)c1cccs1` (centres undefined) here?
**A.** 6.31 µM (active)

**Q.** How did the “activity change, negative = cytotoxicity” value turn out when `COC1CCN(C(=O)c2cc(Cc3n[nH]c(=O)c4ccccc34)ccc2F)CC1` was run?
**A.** 0.363% (inactive)

**Q.** How did the “activity change, negative = cytotoxicity” value turn out when `CCCc1ccc(OCC(=O)N(Cc2nc(-c3cccnc3)no2)C(C)C)cc1` was run?
**A.** -4.51% (inactive)

**Q.** Which activity change, negative = cytotoxicity does the source give for `CC(=O)OC1CC(C)(C(=O)O)CC2C3=CC(=O)C4C5(C)CCC(OC6OC(C(=O)O)C(O)C(O)C6OC6OC(C(=O)O)C(O)C(O)C6O)C(C)(C)C5CCC4(C)C3(C)CCC12C` (centres undefined) here?
**A.** -0.209% [at 11.6 µM] (inactive)

**Q.** `C=CC(=O)N1CCN(C(=O)CNc2cc(-c3ccccc3Cl)c(Cl)cc2OC)CC1` was tested. Which “activity change, negative = cytotoxicity” value did it give?
**A.** -25% (inactive)

**Q.** Which “activity change, negative = cytotoxicity” value does the source give for `Cc1c(C(=O)NCc2cccnc2)nn(-c2ccc(Cl)cc2Cl)c1-c1ccc(Cl)cc1` here?
**A.** -0.804% (inactive)

**Q.** How did the “activity change, negative = cytotoxicity” value turn out when `Cc1cccc(C#Cc2cc(F)cc(C#N)c2)n1` was run?
**A.** 3.8% (inactive)

**Q.** With `NCC(CNc1nc(Nc2cccc(NC(=O)N3CCCC3)c2)ncc1I)C(=O)c1cccs1` (centres undefined) as the molecule, how does the “activity change, negative = cytotoxicity” value read?
**A.** -15.3% (inactive)

**Q.** `COc1cc(C(N)=O)nc(-c2ccccn2)c1O` was tested. Which “activity change, negative = cytotoxicity” value did it give?
**A.** -7.86% (inactive)

**Q.** For `COc1cc(O)cc(OC2OC(CO)C(O)C(O)C2O)c1` (centres undefined), which “activity change, negative = cytotoxicity” value is on record?
**A.** 7.45% (inactive)

**Q.** With `N#Cc1ccc(N2N=C3c4ccc(C(=O)O)cc4CC[C@@H]3[C@@H]2C2CCCC2)cc1Cl` as the molecule, how does the “activity change, negative = cytotoxicity” value read?
**A.** 3.61% (inactive)

**Q.** With `O=C([C@@H](Cc1cccc(C(F)(F)F)c1)NS(=O)(=O)c1cc(F)c2c(c1)CCNC2)N1CCCC1` as the molecule, how does the “activity change, negative = cytotoxicity” value read?
**A.** -6.01% (inactive)

**Q.** `CCNC(=O)c1noc(-c2cc(Cl)c(O)cc2O)c1-c1ccc(OC)cc1` was tested. Which Potency did it give?
**A.** 0.501 µM (active)

**Q.** `O=C(NCc1nc2ccccc2c(=O)n1-c1ccc(F)cc1)Nc1ccc(Cl)c(C(F)(F)F)c1` was tested. Which “activity change, negative = cytotoxicity” value did it give?
**A.** -15.2% (inactive)
